Screening results (PubChem)
The list is not random: actives were taken first. Their share in the collection is about 8.1%.
MCF10A rerep: induces DNA re-replication in MCF 10a normal breast cells; 2.9% of 350,000 active; MCF 10A DNA re-replication, Hoechst nuclear intensity, 48 h; Potency, µM (highest dose often 46.1 µM), for inactives: top-dose activity, positive = re-replication, usual class: activators; AID 624296; note: % of control where 0% means no effect; nearly all actives have a fitted effect of over 50% in size
SW480 rerep: DNA re-replication induction in SW480 cells; SW480 DNA re-replication, Hoechst DNA content imaging, 48 h; Potency, µM (titrated, usually from 46.1 µM), without a hit: at the top dose re-replication activation, most hits filed as activators; 1.8% of 340,000 active; note: % of control where 0% means no effect; nearly all actives have a fitted effect of over 55% in size
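Quantitative HTS format with DMSO vehicle controls; 48 hr drug incubation at 37 C, then 40 min Hoechst staining and scanning imager measurement at 405 nm excitation.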
ELG1 DNA repair: blocks ELG1-dependent DNA repair in HEK293T cells. HEK293T ELG1-luciferase reporter, luminescence, 16 h; DNA damage induced by 5-fluorouridine. Potency, µM (highest dose often 46.1 µM), without a hit: at the top dose activity change, negative = inhibition, actives largely listed as inhibitors. 2.3% of 330,000 active. AID 504467; note: % is set by controls: 0 for no effect and ±100 for the full control effect; nearly all actives have a fitted effect of over 55% in size
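HEK293T cells expressing luciferase-tagged ELG1 (2,000/well) received 5-Fluorouridine plus compound or DMSO for 16 hr at 37 °C. Luciferase was read by ONE-Glo luminescence after 30 min at room temperature.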
KB-3-1 tox: KB-3-1 parental cell cytotoxicity | Potency, µM (top dose mostly 46.1 µM), most hits filed as cytotoxic | KB-3-1 viability, CellTiter-Glo ATP luminescence, 72 h | AID 1347075 | 1.4% of 400,000 active; note: % is set by controls: 0 for no effect and ±100 for the full control effect; nearly all actives have a fitted effect of over 60% in size
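Luminescent ATP read-out (CellTiter-Glo) measures survival of drug-naive KB-3-1 cells after 72 h compound exposure at 37 °C. Titration series was screened from lowest to highest concentration, with DMSO vehicle plates as background controls.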
KB-V1 cytotox: kills drug-selected multidrug resistant KB-V1 cells | KB-V1 MDR cells viability, CellTiter-Glo, 72 h | Potency, µM (doses to about 46.1 µM), hits mostly cytotoxic | 3.4% of 400,000 active | AID 1347076; note: % is set by controls: 0 for no effect and ±100 for the full control effect; nearly all actives have a fitted effect of over 60% in size
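Drug-selected KB-V1 cells, grown in DMEM lacking phenol red with 10% FBS, receive compound titrations; after three days at 37 degrees C, surviving cell ATP is quantified by CellTiter-Glo luminescence and responses normalized and curve-fitted.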
* marks the source's active call; other numbers are inactive results; i = inactive; ? = inconclusive; · = not tested or not shown; [ ] = remark or other dose. Calls come from the whole dose curve; as a rule, active = well fitted curve in the direction sought with a large enough effect; inconclusive = small, poorly fitted or top-dose-only effect, or another doubt; inactive = no such curve, though single readings can be large; an effect the other way counts as inactive or inconclusive. Potency is the fitted concentration of half-maximal effect.

SMILES	MCF10A rerep	SW480 rerep	ELG1 DNA repair	KB-3-1 tox	KB-V1 cytotox
Cc1cc(=O)oc2cc(OCCc3ccccc3)ccc12	10%	-2%	?	21µM*	i
O=C(NC(=S)Nc1ccc(S(=O)(=O)Nc2nccs2)cc1)c1ccccc1F	0%	-5%	-5%	i	i
COc1ccc(-c2nnc(SCC(=O)Nc3sc4c(c3C#N)CCCC4)n2-c2ccccc2)cc1	?	-7%	-10%	i	i
Cc1onc(-c2c(F)cccc2Cl)c1-c1nnc(-c2ccc(C(F)(F)F)cc2)o1	?	?	?	i	?
CCCCC(NC(=O)Cc1c(C)c2cc3c(-c4ccccc4)coc3c(C)c2oc1=O)C(=O)O (stereo not drawn)	21µM*	-4%	-1%	i	?
CCC1CCc2c(c3ccccc3[nH]c2=O)O1 (stereo not drawn)	-1%	-2%	3%	i	?
CC1CC(C)CN(CCOCCSc2ccc(Cl)cc2)C1 (stereo not drawn)	16µM*	?	-25%	i	i
COc1cccc(NC(=S)N2CCN(S(=O)(=O)c3ccc(F)cc3)CC2)c1	-1%	-8%	-3%	i	i
CC(=O)c1ccc(-c2cnc3c(NC=O)cc(-c4ccccc4Oc4ccccc4)cn23)cc1	·	·	·	12µM*	?
CC(C)CCNC(=O)c1ccc(Cl)c(NC(=O)Cc2ccccc2)c1	·	·	-1%	·	·
Cn1nnnc1SCC(=O)Nc1ccccn1	4%	-4%	3%	i	i
CCOC(=O)N1CCN(C(=O)C2CCCN(Cc3nc(-c4ccc(Cl)cc4)oc3C)C2)CC1 (stereo not drawn)	19%	20%	4.6µM*	i	i
Cc1ccc(NC(=S)NCc2ccc(S(N)(=O)=O)cc2)c(C)c1	-4%	-4%	17%	i	i
CCOc1cccc2cc(C(=O)N3CCc4ccccc4C3)c(=O)oc12	-4%	-4%	4%	i	i
CC(C)c1c(C(=O)N/N=C/c2ccc(C(F)(F)F)cc2)nnn1-c1nonc1N	?	26%	-30%	?	i
Cc1ccccc1-n1c(SCC(=O)N/N=C/c2c(C)nn(-c3ccccc3)c2C)nc2ccccc2c1=O	?	-26%	?	i	5.8µM*
CC(O)CSc1nc2c(c(=O)[nH]c(=O)n2C)n1Cc1ccccc1Cl (stereo not drawn)	1%	3%	22%	i	i
N#Cc1c(N2CCOCC2)nsc1-c1ccccc1	-3%	-27%	?	10µM*	?
COc1ccc(-n2c(CNc3ccc(C)cc3)nnc2SCC(=O)Nc2nc(-c3ccccc3)cs2)cc1	15µM*	?	?	i	i
CCC(=O)Nc1nc(C)c(-c2csc(Nc3ccc(C(=O)O)cc3)n2)s1	12%	5%	0%	i	i
Cc1cccc(C)c1NC(=O)c1c(C)nn(-c2ccccc2)c1Cl	5%	-2%	-5%	i	15µM*
N#Cc1c(Nc2ccccc2Cl)s[nH]c1=O	?	?	?	i	?
O=c1c2ccccc2nc2c3ccccc3c(NCCN3CCOCC3)nn12	·	·	0%	·	·
CN(C)c1ccc(/C=C/c2c(F)cnc3ccccc23)cc1	·	·	·	9.2µM*	?
CCCn1cc(S(=O)(=O)c2ccc(C)cc2)c(=O)c2cc(OC)ccc21	6%	-11%	13%	i	i
SMILES	MCF10A rerep	SW480 rerep	ELG1 DNA repair	KB-3-1 tox	KB-V1 cytotox
COc1ccc(NC(=O)C#Cc2ccccc2)cc1	?	?	?	21µM*	i
CCOC(=O)c1ccc(NCc2ccc3c(c2)OCO3)cc1	?	?	?	i	21µM*
COc1ccc(C(=O)C[C@@H]2OC[C@H](C)N2S(=O)(=O)c2ccc(C)cc2)cc1OC	·	·	·	i	?
C=CCNC(=S)N/N=C(\C)c1cc(OC)c(OC)c(OC)c1	-8%	-13%	-8%	i	15µM*
Cc1ccc(S(=O)(=O)N2CCOCC2)cc1C(=O)Nc1ccc(N2CCCCCC2)cc1	?	31%	-1%	3.7µM*	?
CC(C)(C)NC(=O)NC(=O)COC(=O)c1cccc(NS(=O)(=O)c2ccc(F)c(F)c2)c1	5%	0%	?	i	i
CCc1ccc(/C=N/NC(=O)c2cc(-c3cccc([N+](=O)[O-])c3)n[nH]2)cc1	5.2µM*	23µM*	?	?	?
Cc1cc(-c2csc3nc[nH]c(=S)c23)cc(C)c1C	?	?	-6%	?	?
Cc1ccc(NC(=O)C(Cc2ccccc2)N2C(=O)C3C4CCC(C4)C3C2=O)cc1Cl (stereo not drawn)	?	?	18µM*	?	?
Cc1ccc(C(=O)NCC(c2ccco2)N2CCc3ccccc3C2)cc1C (stereo not drawn)	?	1%	-12%	i	?
O=C(Nc1ccc(N2CCOCC2)c(Cl)c1)c1ccc(F)cc1	?	-7%	?	i	15µM*
CC(C)Cc1nc(N2CCN(C(=O)c3ccco3)CC2)c(C#N)c2c1CCC2	21µM*	3%	?	?	?
O=C(c1cc(-c2ccccc2)nc2ccccc12)N1CCN(c2ccccc2O)CC1	12%	17%	13µM*	i	i
CC1CCc2c(sc(NC(=O)c3cccs3)c2C(=O)O)C1 (stereo not drawn)	?	-9%	38%	10µM*	i
COc1ccc(Nc2c(CC(C)C)nc3nc(C)cc(C)n23)cc1	·	·	·	i	?
COC(=O)c1ccc(NC(=S)NC(=O)c2c(Cl)cnn2C)cc1	1%	-4%	1%	i	i
CCCCOc1ccc(C(=O)NCC(=O)NCCOc2ccccc2OC)cc1	9%	0.92µM*	-22%	i	i
CCOc1ccc(Nc2ccc(S(=O)(=O)N3CCN(C)CC3)cc2[N+](=O)[O-])cc1OCC	-3%	-4%	3%	i	i
Cc1ccc(S(=O)(=O)/N=C(\CCl)N2CCOCC2)cc1	?	?	15µM*	?	i
Cc1ccc(-n2nc3ccc(N)cc3n2)cc1C	16µM*	16µM*	?	i	i
COc1cc(C#CC#CCN2CCCCC2)ccc1O	?	?	?	i	10µM*
